Source: the supplement of paper PMC10849652
About 8,800 targets were measured; listed, in parts, are those with a hit and a random draw of the rest. About 0.5% of all pairs of compound and target were hits.

Sequence of UniProt O95644 (O95644 whole entry, looked up): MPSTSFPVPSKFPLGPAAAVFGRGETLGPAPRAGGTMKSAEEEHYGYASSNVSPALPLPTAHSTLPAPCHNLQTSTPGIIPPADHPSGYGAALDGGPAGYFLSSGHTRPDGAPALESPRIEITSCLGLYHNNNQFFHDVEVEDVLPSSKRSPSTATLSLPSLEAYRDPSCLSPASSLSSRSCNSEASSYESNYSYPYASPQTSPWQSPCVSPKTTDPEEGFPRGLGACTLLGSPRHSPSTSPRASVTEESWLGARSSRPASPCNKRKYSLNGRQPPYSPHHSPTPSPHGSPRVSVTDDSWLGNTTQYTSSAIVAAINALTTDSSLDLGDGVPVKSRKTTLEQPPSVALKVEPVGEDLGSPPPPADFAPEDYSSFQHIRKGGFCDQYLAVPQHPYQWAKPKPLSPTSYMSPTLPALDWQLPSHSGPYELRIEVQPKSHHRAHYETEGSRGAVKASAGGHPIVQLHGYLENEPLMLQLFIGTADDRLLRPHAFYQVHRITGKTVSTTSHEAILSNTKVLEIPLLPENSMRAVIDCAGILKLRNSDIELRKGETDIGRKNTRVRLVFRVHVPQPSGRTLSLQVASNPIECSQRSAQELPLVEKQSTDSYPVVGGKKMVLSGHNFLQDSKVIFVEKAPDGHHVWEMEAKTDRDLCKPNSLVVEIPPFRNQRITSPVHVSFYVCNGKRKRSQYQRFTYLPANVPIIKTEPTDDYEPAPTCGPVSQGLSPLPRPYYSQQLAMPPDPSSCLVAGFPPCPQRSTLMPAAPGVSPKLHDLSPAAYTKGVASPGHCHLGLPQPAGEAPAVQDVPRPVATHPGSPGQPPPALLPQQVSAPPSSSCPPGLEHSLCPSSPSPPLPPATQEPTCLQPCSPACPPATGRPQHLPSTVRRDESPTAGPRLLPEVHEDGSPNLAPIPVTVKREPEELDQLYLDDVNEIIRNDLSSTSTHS
Sequence of UniProt Q8NC60 (Q8NC60 whole entry, looked up): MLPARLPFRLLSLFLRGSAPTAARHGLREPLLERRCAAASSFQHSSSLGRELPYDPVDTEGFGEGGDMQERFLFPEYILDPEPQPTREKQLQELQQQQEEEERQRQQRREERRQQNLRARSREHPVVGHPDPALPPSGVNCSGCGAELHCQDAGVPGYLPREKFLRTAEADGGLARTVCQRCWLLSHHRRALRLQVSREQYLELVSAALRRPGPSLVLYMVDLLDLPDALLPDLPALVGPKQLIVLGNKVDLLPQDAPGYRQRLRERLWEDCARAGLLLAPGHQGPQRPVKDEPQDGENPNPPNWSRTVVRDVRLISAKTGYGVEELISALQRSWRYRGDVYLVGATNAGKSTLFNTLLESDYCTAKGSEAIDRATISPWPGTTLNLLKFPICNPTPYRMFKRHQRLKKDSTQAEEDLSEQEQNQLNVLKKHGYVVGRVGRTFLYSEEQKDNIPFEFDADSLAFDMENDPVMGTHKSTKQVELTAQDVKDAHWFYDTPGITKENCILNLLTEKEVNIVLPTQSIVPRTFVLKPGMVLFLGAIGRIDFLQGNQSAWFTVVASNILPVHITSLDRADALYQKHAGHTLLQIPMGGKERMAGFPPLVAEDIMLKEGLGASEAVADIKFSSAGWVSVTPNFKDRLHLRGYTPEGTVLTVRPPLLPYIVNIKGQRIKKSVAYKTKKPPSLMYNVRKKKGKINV
Sequence of UniProt Q99836 (Q99836 whole entry, looked up): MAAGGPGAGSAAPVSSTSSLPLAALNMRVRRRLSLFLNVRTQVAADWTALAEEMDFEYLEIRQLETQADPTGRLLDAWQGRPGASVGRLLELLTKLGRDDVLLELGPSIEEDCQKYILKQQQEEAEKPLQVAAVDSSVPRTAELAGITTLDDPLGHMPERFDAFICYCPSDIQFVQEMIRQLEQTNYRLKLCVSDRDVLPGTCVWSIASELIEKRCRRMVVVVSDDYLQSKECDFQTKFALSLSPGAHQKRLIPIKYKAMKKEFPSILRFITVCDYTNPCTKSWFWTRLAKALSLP
Sequence of UniProt P21359 (P21359 whole entry, looked up): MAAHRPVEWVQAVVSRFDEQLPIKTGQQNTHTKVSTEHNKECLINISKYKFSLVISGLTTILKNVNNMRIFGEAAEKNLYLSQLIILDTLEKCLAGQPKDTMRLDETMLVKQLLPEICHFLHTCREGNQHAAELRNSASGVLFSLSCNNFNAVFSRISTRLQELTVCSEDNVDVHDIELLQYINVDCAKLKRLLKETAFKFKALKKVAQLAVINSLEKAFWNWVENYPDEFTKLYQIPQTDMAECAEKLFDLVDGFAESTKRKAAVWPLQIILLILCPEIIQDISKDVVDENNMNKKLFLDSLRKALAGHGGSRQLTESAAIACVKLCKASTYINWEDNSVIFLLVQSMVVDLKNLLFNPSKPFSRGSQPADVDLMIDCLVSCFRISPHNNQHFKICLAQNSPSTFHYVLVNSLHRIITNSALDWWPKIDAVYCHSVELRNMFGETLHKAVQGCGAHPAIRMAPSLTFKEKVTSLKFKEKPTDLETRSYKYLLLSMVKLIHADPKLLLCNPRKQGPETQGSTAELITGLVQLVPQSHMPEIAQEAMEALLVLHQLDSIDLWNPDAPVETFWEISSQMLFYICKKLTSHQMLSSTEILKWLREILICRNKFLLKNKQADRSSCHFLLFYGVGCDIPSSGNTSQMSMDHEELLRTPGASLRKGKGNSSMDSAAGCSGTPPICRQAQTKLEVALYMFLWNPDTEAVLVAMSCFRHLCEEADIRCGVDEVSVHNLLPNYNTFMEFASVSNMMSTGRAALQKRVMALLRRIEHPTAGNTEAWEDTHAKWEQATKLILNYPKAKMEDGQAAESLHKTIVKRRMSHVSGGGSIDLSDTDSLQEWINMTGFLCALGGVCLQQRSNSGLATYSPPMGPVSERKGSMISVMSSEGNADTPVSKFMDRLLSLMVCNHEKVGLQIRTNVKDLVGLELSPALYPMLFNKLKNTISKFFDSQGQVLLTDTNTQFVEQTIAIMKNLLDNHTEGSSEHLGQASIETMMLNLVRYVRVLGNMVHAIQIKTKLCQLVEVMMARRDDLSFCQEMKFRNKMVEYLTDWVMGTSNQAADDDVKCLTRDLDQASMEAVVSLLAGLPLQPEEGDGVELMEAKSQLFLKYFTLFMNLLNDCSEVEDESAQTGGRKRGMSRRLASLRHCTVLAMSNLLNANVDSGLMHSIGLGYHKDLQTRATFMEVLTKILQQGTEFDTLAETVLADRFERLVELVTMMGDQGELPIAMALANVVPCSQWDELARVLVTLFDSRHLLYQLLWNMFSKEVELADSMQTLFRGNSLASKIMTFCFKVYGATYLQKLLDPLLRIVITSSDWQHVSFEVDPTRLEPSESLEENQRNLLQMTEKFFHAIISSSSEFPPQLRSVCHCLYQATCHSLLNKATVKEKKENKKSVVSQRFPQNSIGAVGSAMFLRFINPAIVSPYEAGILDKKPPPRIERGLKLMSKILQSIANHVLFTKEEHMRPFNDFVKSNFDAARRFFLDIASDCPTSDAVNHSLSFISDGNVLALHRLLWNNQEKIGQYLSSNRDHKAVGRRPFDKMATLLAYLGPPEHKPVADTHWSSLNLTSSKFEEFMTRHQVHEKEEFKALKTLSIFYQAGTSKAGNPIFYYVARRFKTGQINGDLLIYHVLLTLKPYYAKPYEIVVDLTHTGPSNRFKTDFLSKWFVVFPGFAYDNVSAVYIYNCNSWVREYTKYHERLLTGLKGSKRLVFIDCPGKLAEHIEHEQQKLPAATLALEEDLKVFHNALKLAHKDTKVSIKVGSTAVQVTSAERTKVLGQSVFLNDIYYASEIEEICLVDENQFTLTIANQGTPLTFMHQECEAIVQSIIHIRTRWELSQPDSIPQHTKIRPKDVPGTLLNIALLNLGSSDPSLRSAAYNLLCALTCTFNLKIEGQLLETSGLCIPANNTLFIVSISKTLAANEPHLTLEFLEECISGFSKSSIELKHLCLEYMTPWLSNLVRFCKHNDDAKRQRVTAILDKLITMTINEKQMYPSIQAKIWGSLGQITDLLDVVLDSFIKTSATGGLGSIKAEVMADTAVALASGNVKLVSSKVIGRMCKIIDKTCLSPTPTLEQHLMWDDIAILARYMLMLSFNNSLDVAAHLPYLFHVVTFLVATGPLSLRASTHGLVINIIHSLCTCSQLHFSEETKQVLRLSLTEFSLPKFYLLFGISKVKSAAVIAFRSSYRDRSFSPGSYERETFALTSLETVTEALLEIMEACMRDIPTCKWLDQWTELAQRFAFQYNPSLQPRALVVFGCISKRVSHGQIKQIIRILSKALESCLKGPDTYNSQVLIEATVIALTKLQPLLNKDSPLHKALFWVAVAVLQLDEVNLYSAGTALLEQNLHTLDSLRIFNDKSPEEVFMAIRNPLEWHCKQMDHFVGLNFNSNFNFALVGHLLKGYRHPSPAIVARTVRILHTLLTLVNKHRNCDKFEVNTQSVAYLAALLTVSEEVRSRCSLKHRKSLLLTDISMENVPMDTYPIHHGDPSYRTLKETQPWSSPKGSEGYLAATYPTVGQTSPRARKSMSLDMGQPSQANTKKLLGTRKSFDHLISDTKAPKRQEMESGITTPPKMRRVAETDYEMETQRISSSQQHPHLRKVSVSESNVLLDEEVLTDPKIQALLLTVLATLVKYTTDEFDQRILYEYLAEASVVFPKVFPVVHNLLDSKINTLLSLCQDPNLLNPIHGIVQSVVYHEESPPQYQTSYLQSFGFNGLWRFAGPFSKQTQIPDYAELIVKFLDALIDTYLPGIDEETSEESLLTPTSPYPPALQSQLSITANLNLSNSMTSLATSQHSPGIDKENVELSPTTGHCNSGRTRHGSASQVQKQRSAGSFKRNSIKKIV
Sequence of UniProt Q9Y6C9 (Q9Y6C9 whole entry, looked up): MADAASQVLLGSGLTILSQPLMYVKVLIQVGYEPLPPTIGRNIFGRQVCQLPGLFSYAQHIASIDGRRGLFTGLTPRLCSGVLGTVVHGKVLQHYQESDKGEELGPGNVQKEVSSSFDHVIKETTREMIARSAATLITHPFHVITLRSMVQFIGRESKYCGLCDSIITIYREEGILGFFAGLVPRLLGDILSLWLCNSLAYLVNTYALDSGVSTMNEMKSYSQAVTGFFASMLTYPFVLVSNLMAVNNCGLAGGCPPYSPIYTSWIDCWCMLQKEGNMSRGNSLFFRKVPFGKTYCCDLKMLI

The targets below were run with CNc1nc(-c2ccc3c(N)n[nH]c3c2)cc(N2C[C@@H](C(=O)NC3CCCCC3)CC[C@H]2C)n1 (assay: log2 fold change, soluble protein after heating vs DMSO (PISA); higher = thermal stabilisation; K562 lysate, 10 uM; active = over 0.2 and 3.5 SD of the protein, either way, in both replicates (recomputed)).
Method in brief: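 Following dounce homogenisation of K562 pellets in PBS pH 7.4 with 1 mM MgCl2, crude extract at 1 mg/mL protein was incubated for 30 min with 10 μM compound. Aliquots were then heated for 3 min over 48°C-58°C and pooled, NP-40 was added to 0.5% at 4°C, and soluble protein was recovered as the supernatant at 21,000xg for 90 min. Channel-sum-equalised TMTpro 16plex LC-MS/MS quantified this protein. Each value, from duplicates, is a log-two fold change in thermal stability relative to solvent controls.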
In the case of NF1 (UniProt P21359), the log2 fold change is reported as 0.009 (inactive). In the case of NTMT1 (UniProt Q9BV86), the log2 fold change is reported as 0.023 (inactive). MYD88 isoform 6 (UniProt Q99836) was tested, and the log2 fold change was 0.001 (inactive). In the case of NUSAP1 (UniProt Q9BXS6), the log2 fold change is reported as 0.07 (inactive). MVB12A (UniProt Q96EY5) was tested, and the log2 fold change was 0.037 (inactive). NAT1 (UniProt P18440) was tested, and the log2 fold change was -0.046 (inactive). In the case of MSH3 (UniProt P20585), the log2 fold change is reported as 0.057 (inactive). With NCK1 (UniProt P16333) the log2 fold change was -0.008 (inactive). In the case of NGLY1 (UniProt Q96IV0), the log2 fold change is reported as 0 (inactive). With NOA1 (UniProt Q8NC60) the log2 fold change was 0.063 (inactive). NUB1 (UniProt Q9Y5A7) was tested, and the log2 fold change was 0.014 (inactive). For NAA30 (UniProt Q147X3), the log2 fold change was 0.023 (inactive). With NUDT5 (UniProt Q9UKK9) the log2 fold change was -0.018 (inactive). For NOSIP (UniProt Q9Y314), the log2 fold change was 0.004 (inactive). With MTFP1 (UniProt Q9UDX5) the log2 fold change was 0.007 (inactive). NFATC1 (UniProt O95644) was tested, and the log2 fold change was -0.031 (inactive). MYOM1 (UniProt P52179) was tested, and the log2 fold change was 0.139 (inactive). In the case of MTCH2 (UniProt Q9Y6C9), the log2 fold change is reported as 0.047 (inactive). For PAK1 (UniProt Q13153), the log2 fold change was 0.044 (inactive). With NFATC2 (UniProt Q13469) the log2 fold change was 0.06 (inactive). With NOC2L (UniProt Q9Y3T9) the log2 fold change was 0.257 (active). In the case of NEK7 (UniProt Q8TDX7), the log2 fold change is reported as -0.013 (inactive).
